Assay [1] can be described thus: qHTS profiling of the MIPE4 collection as inhibitors of Plasmodium falciparum (DD2) proliferation (AID 743345; call rule not given here). Particulars: P. falciparum Dd2 in erythrocytes, SYBR Green DNA, 72 h; at 28.5 µM (top of the series) unless noted. In a few lines:
(§1)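 Parasite DNA was quantified by SYBR Green I fluorescence (ex 485, em 535 nm) after overnight lysis in saponin/Triton buffer at room temperature. Cultures at 0.3% parasitemia and 2.5% hematocrit were first exposed to compound for 72 h at 37 C; signals were normalised to artemisinin (0.29 uM) and vehicle wells.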

Assay [2] can be described thus: qHTS profiling of the MIPE4 collection as inhibitors of Plasmodium falciparum (DD2) proliferation (Rep 2) (AID 743346; call rule not given here). The conditions noted are these: P. falciparum Dd2 in erythrocytes, SYBR Green DNA, 72 h; at 28.5 µM (top of the series) unless noted. In a few lines:
as §1
Background: qHTS replaces the single test concentration by a dilution series.

Assay [3] can be described thus: qHTS profiling of the MIPE4 collection as inhibitors of Plasmodium falciparum (HB3) proliferation (AID 743347; call rule not given here;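 further: plate controls were DMSO vehicle wells for no effect and artemisinin wells for full effect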). The conditions noted are these: P. falciparum HB3 in erythrocytes, SYBR Green DNA, 72 h; at 28.5 µM (top of the series) unless noted. In a few lines: as §1
The nature of assay [4]: High-throughput drug toxicity screening in the BPDCN cell line Gen2.2 (AID 1224824; call rule not given here;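 further: cells exposed to compounds for 48 h before reading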). Particulars: Gen2.2 BPDCN cells; at 45.8 µM (top of the series) unless noted. In a few lines:
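Seed 500 exponentially growing Gen2.2 cells/well; add compounds by pin tool; incubate 48 h, 37 °C, 5% CO2; add CellTiter-Glo, 15 min RT; read luminescence. % activity vs DMSO (100%) and bortezomib (0%).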

Assay [5] can be described thus: High-throughput drug toxicity screening in the BPDCN cell line Cal-1 (AID 1224825; call rule not given here). Particulars: Cal-1 BPDCN cell viability, qHTS; at 45.8 µM (top of the series) unless noted. In short, it runs like this:
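CellTiter-Glo luminescence after 48 h compound exposure; percent activity scaled with DMSO as 100% and bortezomib (9.2 uM final) as 0%. Cal-1 cells seeded at 500/well in RPMI, 10% FBS, no phenol red.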

Assay [6] in a line: qHTS assay for measurement of the activity of small molecule inhibitors on Zika virus induced Caspase-3 activity in human iPSC derived neural progenitor cells (hNPCs) (AID 1224857). Further: nearly all actives have a fitted effect of over 65% in size. Further: potency means the concentration at half of the fitted maximal effect. In short, it runs like this: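 Pretreat hNPCs with compound 1 h; infect ZIKV 2 FFU/cell; 6 h 37 C, 5% CO2; Caspase-Glo 3/7, 30 min RT; luminescence; normalize to no-virus and virus-only wells.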
A short description of assay [7]: qHTS assay for measurement of the activity of small molecule inhibitors on Zika virus induced Caspase-3 activity in human astrocytoma cells (AID 1224859).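 Further: plate controls were ZIKV-infected untreated cells for no effect and uninfected cells for full effect.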 In a few lines:
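Human SNB-19 astrocytoma cells in RPMI 1640 with 10% FBS receive compound one hour ahead of Zika virus at 2 FFU/cell. After 6 h infection, caspase-3/7 activity is detected by Caspase-Glo luminescence.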

A short description of assay [8]: qHTS Screen of the MIPE 4.0 Collection Against Ewings Sarcoma (TC32) (AID 1259256). Further: nearly all actives have a fitted effect of over 45% in size. Further: potency means the concentration at half of the fitted maximal effect. In a few lines: (§2)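 Dose series incubated 48 h with cells in RPMI plus 5% FBS, glutamine and penicillin/streptomycin; cell viability then quantified via CellTiter-Glo.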
Assay [9] in a line: qHTS assay to identify small molecule inhibitors of chordoma cells - UCH-1 (AID 1259355). Further: nearly all actives have a fitted effect of over 55% in size. Further: potency means the concentration at half of the fitted maximal effect. In a few lines:
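Screening used approved and investigational drugs in 15-point titration against 800 seeded cells per well. A fixed combination of auranofin with camptothecin, doxorubicin, rubitecan and topotecan followed compound addition, and growth was scored by CellTiter-Glo after 48hr.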

Assay [10] is described as follows: qHTS assay to identify small molecule inhibitors of chordoma cells - UCH-2 (AID 1259356). Further: on the % scale 0 is the no-effect control and ±100 the full control effect.
Assay [11] can be described thus: P-glycoprotein substrates identified in KB-3-1 adenocarcinoma cell line, qHTS therapeutic library screen (AID 1346986). Further: nearly all actives have a fitted effect of over 60% in size. In a few lines: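 Viability by CellTiter-Glo after 72 h compound exposure at 37 degree C, 5% CO2. Cytotoxic call: curve class -1.1 to -2.4, maximum response >50%, AC50 < 10 uM, compared across KB-3-1 and P-gp-overexpressing KB-8-5-11.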
Assay [12] in a line: qHTS Screen of the MIPE 4.0 Collection Against Ewings Sarcoma (TC71) (AID 1259253). Further: potency means the concentration at half of the fitted maximal effect; nearly all actives have a fitted effect of over 40% in size. In short, it runs like this: as §2
Assay [13] in a line: Identifying Small Molecule Inhibitors of Pancreatic Cancer Stem Cells (A2780, Spheroid) (AID 1259357).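 Further: spheroids pre-formed over 14 days in stem cell medium on hydrogel; potency means the concentration at half of the fitted maximal effect; compound exposure lasted 48 h before the ATP luminescence read.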 Particulars: Potency: A2780 spheroid viability. In a few lines: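 Spheroids grown 14 days in stem cell media on hydrogel-coated nonadherent plates; 2D lines seeded directly. Compounds added after 4 h attachment, 48 h at 37C, 5% CO2; CellTiter-Glo luminescence normalized to DMSO (no inhibition) and no-cell wells (full inhibition).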

Assay [14] is described as follows: Identifying Small Molecule Inhibitors of Pancreatic Cancer Stem Cells (SN12C, Adherent) (AID 1259358).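 Further: cell survival measured after 48 h of compound exposure.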 Further: potency means the concentration at half of the fitted maximal effect. In short, it runs like this: (§3)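 Endpoint: ATP-based luminescence, 48 h drug exposure. Bortezomib at 9.2 uM final as full-kill control; DMSO vehicle as negative control; activity normalized between vehicle and cell-free wells.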
Assay [15] in a line: Identifying Small Molecule Inhibitors of Pancreatic Cancer Stem Cells (Panc1, Spheroid) (AID 1259359).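 Further: potency means the concentration at half of the fitted maximal effect; compound exposure lasted 48 h before reading.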 The conditions noted are these: Panc1 spheroid cancer stem cell viability. In a few lines: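 After a 4 h attachment period, compounds were pinned into wells and cultures held 48 h under standard incubator conditions. Viability was then measured as CellTiter-Glo luminescence following 10 min at room temperature.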

Assay [16] can be described thus: Identifying Small Molecule Inhibitors of Pancreatic Cancer Stem Cells (Panc1, Adherent) (AID 1259362). Further: potency means the concentration at half of the fitted maximal effect.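 On viability, % of control: compound exposure lasted 48 h before the viability read; plate controls were DMSO-treated cells for no effect and cell-free media wells for full effect.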 Particulars: Potency: viability. In a few lines: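 Viability is scored by CellTiter-Glo luminescence 48 h after dosing, expressed as percent activity against vehicle and no-cell references. Spheroid formats rely on cells cultured 14 days in stem cell media beforehand.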

The nature of assay [17]: qHTS Screen of the MIPE 4.0 Collection Against Ewings Sarcoma (EW8) (AID 1259255). Further: nearly all actives have a fitted effect of over 35% in size. Further: potency means the concentration at half of the fitted maximal effect.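 On viability: 100% = DMSO-treated cells and 0% = medium-only wells without cells.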 In short, it runs like this:
as §2

A short description of assay [18]: Identifying Small Molecule Inhibitors of Pancreatic Cancer Stem Cells (A278, Adherent) (AID 1259361).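 Further: viability read after 48 h compound exposure; nearly all actives have a fitted effect of over 35% in size.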 In short, it runs like this: as §3
Assay [19] can be described thus: qHTS Screen of the MIPE 4.0 Collection Against Ewings Sarcoma (RDES) (AID 1259252).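 Further: 100% = DMSO-treated cells and 0% = medium-only wells without cells; nearly all actives have a fitted effect of over 35% in size.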 In short, it runs like this:
as §2

Results filed as inconclusive are left out. Active and inactive are the calls of the source. Unless noted, the call rests on the fitted dose curve; in most records, active means well fitted curve in the direction sought with a large enough effect; inconclusive means small, poorly fitted or top-dose-only effect, or another doubt; inactive means no such curve, though single readings can be large; an effect the other way counts as inactive or inconclusive.

For the molecule `COC1=C(OC)C(=O)C(CCCCCCCCCCO)=C(C)C1=O`, the parasite growth remaining, % of DMSO control (lower = more inhibition) in [1] amounted to 84.8%. In assay [2], this molecule came in with a parasite growth, % of control (lower = inhibition) of 32.3%. The growth, % of control in assay [3] stood at 73.4%. Further, the cell viability, % of control (lower = more cytotoxic) in assay [4] worked out at 145%. Moreover, in assay [5], the viability (% of control) came out at 24.2%. Also, the Potency result in assay [6], in [7], in [9] and in assay [10] was “inactive” in each case. The Potency in assay [8] is 26.4 µM (active).
For the molecule `Oc1ccc2ccccc2c1SSc1c(O)ccc2ccccc12`, the parasite growth remaining, % of DMSO control (lower = more inhibition) in assay [1] was 53.4%. Also, the parasite growth, % of control (lower = inhibition) in assay [2] amounted to 30.4%. In [3], the growth, % of control was determined as 9.78%. For the same molecule, the cell viability, % of control (lower = more cytotoxic) in assay [4] came to 2.05%. The viability (% of control) in assay [5] came to 0.636%. For the same molecule, the values for the Potency in assay [6] and in assay [8] were 8.91 µM (active) and 23.5 µM (active), respectively. For the same molecule, the Potency entry in assay [7] and in [11] was “inactive” throughout.
In the case of `CC(C)c1ccc2c(c1)c(SC(C)(C)C)c(CC(C)(C)C(=O)O)n2Cc1ccc(Cl)cc1`, in assay [1], the parasite growth remaining, % of DMSO control (lower = more inhibition) is 42.3%. This molecule also displayed a parasite growth, % of control (lower = inhibition) in assay [2] of 22%. The same molecule gave a growth, % of control in [3] of 11.8%. Further, in assay [4], the cell viability, % of control (lower = more cytotoxic) amounted to 111%. Moreover, in assay [5], the viability (% of control) stood at 119%. For the same molecule, the Potency result in assay [6], in assay [7], in assay [14] and in assay [16] was “inactive” throughout. Moreover, the Potency was 20.9 µM (active) in assay [12], 18.7 µM (active) in [13] and 18.7 µM (active) in [15].
With `COC(=O)C1=C(C)NC(C)=C(C(=O)OCCCN2CCC(c3ccccc3)(c3ccccc3)CC2)C1c1cccc([N+](=O)[O-])c1` (centres undefined), the parasite growth remaining, % of DMSO control (lower = more inhibition) in [1] was determined as 107%. Moreover, the parasite growth, % of control (lower = inhibition) in assay [2] stood at 86.6%. In assay [3], this molecule showed a growth, % of control of 102%. Also, in assay [4], the cell viability, % of control (lower = more cytotoxic) is 109%. In assay [5], the viability (% of control) was 123%. In addition, the Potency result in assay [6] and in [7] was “inactive” throughout. Also, the Potency was 20.9 µM (active) in assay [12], 18.7 µM (active) in [17], 29.6 µM (active) in assay [8] and 31.6 µM (active) in assay [9].
`CCOC(=O)c1c(C)n(C)c2ccc(O)cc12`: the parasite growth remaining, % of DMSO control (lower = more inhibition) in assay [1] stood at 93.3%. For the same molecule, in assay [2], the parasite growth, % of control (lower = inhibition) was 87.1%. Moreover, the growth, % of control in assay [3] came out at 66.7%. The cell viability, % of control (lower = more cytotoxic) in assay [4] stood at 232%. Moreover, the viability (% of control) in assay [5] amounted to 87.8%. The Potency result in assay [6], in assay [7], in [8], in assay [9] and in [10] was “inactive” in each case.
Take `CCc1nc(N)nc(N)c1-c1ccc(Cl)cc1`: in assay [1], the parasite growth remaining, % of DMSO control (lower = more inhibition) amounted to 83.6%. Further, in assay [2], the parasite growth, % of control (lower = inhibition) came out at 85.4%. This molecule also registered a growth, % of control in [3] of 18.1%. For the same molecule, the cell viability, % of control (lower = more cytotoxic) in assay [4] is 136%. For the same molecule, the viability (% of control) in [5] turned out to be 37.1%. Moreover, the Potency result in [6], in assay [7], in assay [9] and in assay [10] was “inactive” throughout. The Potency is 1.32 µM (active) in assay [12] and 2.64 µM (active) in assay [8].
Consider `S=c1nc[nH]c2nc[nH]c12`, for which the parasite growth remaining, % of DMSO control (lower = more inhibition) in [1] worked out at 96%. This molecule also had a parasite growth, % of control (lower = inhibition) in assay [2] of 6.58%. The growth, % of control in assay [3] is 55.2%. The cell viability, % of control (lower = more cytotoxic) in [4] amounted to 203%. Further, the viability (% of control) in assay [5] came out at 89.6%. Moreover, the Potency result in assay [6], in assay [7] and in [10] was “inactive” in each case. For the same molecule, the Potency in assay [12] was 1.87 µM (active); in assay [17], 2.64 µM (active); in [8], 3.32 µM (active); in assay [14] it was 38.2 µM (active); in assay [16], 5.4 µM (active). Also, the IC50 (viability decrease) in [18] is 1.71 µM (active).
`CC(C)c1nc(CN(C)C(=O)N[C@H](C(=O)N[C@@H](Cc2ccccc2)C[C@H](O)[C@H](Cc2ccccc2)NC(=O)OCc2cncs2)C(C)C)cs1`: in [1], the parasite growth remaining, % of DMSO control (lower = more inhibition) is 66.3%. This molecule returned a parasite growth, % of control (lower = inhibition) in [2] of 41.9%. Also, in assay [3], the growth, % of control came to 15.5%. Moreover, the cell viability, % of control (lower = more cytotoxic) in [4] was found to be 28.1%. Moreover, the viability (% of control) in assay [5] was determined as 94.9%. Also, the Potency entry in assay [6], in [7] and in assay [19] was “inactive” each time. Moreover, the Potency in assay [17] is 16.6 µM (active); in [8], 14.8 µM (active).
For the molecule `O=C(NC(Cc1cc(=O)[nH]c2ccccc12)C(=O)O)c1ccc(Cl)cc1` (centres undefined), in assay [1], the parasite growth remaining, % of DMSO control (lower = more inhibition) came out at 96.8%. The parasite growth, % of control (lower = inhibition) in [2] is 89.9%. In [3], this molecule gave a growth, % of control of 75.3%. For the same molecule, in [4], the cell viability, % of control (lower = more cytotoxic) was 149%. Further, the viability (% of control) in assay [5] turned out to be 108%. Besides, the Potency entry in [6], in [7], in assay [17], in [8], in assay [9] and in assay [10] was “inactive” each time. Further, in assay [11], the Potency entry was “inactive”.

These data come from PubChem BioAssay (NCATS).
